PINK1 modulator = A Quantitative High throughput Screen to Identify Chemical Modulators of PINK1 Expression. PINK1 immunofluorescence, high-content cytometry, 24 h. Potency, µM (highest dose often 76.6 µM), inactives show at the highest dose activation (PINK1 increase), actives largely listed as activators. actives 0.2% (n = 410,000); active means well fitted activation curve with a large enough effect; inconclusive means small, poorly fitted or top-dose-only effect; cell line not stated here; further: % of control where 0% means no effect; nearly all actives have a fitted effect of over 65% in size
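PINK1 protein level read as immunofluorescence by microplate cytometer in a fixed, stained stable cell line after 24 h exposure to five compound concentrations, with CCCP as control.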
Vif-A3G inh = qHTS for Inhibitors of Vif-A3G Interactions: qHTS; HeLa A3G-eYFP + Vif (tagged APOBEC3G with the HIV-1 protein that degrades it), YFP fluorescence, overnight; Potency, µM (titrated, usually from 46.1 µM), inactives show top-dose activity, negative = active, most hits filed as inhibitors; actives 0.076% (n = 410,000); further: on the % scale 0 is the no-effect control and ±100 the full control effect; nearly all actives have a fitted effect of over 60% in size
Target sequence (Q9HC16 whole entry, looked up): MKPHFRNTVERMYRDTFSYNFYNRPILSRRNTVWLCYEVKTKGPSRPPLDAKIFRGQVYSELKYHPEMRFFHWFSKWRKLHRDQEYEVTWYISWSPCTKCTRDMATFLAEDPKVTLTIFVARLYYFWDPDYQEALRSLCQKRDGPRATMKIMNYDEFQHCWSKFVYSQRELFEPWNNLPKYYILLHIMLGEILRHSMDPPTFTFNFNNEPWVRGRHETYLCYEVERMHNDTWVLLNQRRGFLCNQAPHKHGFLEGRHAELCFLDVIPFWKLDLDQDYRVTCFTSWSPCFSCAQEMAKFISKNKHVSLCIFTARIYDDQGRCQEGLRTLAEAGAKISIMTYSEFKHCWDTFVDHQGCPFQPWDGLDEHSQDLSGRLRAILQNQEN
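HeLa cells stably expressing Vif and C-terminally eYFP-tagged A3G, seeded overnight at 37 deg C, then exposed to compound by pintool overnight at 37 deg C. Rise in yellow fluorescence (Ex 488/Em 500-530, Acumen) marks blocked Vif-driven A3G degradation.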
Vif-APOBEC3F blk = qHTS for Inhibitors of Vif-A3F Interactions: qHTS. actives 0.2% (n = 390,000). HeLa A3F-eYFP + Vif (tagged APOBEC3F with the HIV-1 protein that degrades it), YFP fluorescence increase. Potency, µM (doses to about 46.1 µM), without a hit: at the highest dose activity, negative = active; further: % of control where 0% means no effect; nearly all actives have a fitted effect of over 65% in size
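HeLa cells stably expressing Vif plus C-terminally eYFP-tagged A3F were seeded, incubated overnight at 37 deg C, dosed with compound, incubated overnight again at 37 deg C. Yellow fluorescence (Ex 488/Em 500-530) reported blocked Vif-mediated A3F-eYFP degradation.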
Epigenetic derep = Quantitative High-Throughput Screen for Regulators of Epigenetic Control; murine LDR cells, GFP reporter derepression, 30 h; Potency, µM (doses to about 53.9 µM), for the others: at the top dose GFP activation, hits mostly activators; actives 0.2% (n = 280,000); further: % of control where 0% means no effect; nearly all actives have a fitted effect of over 60% in size
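In this reporter-derepression format, murine cells bearing a silenced integrated CMV-GFP locus incubate with test compound (30 h, 37 C), then are washed and imaged; fluorescent objects of 20–120 um count as induced cells.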
An asterisk follows results filed as active; ? = inconclusive; / = no result shown; [ ] = dose if it differs, or a comment. Rows were chosen to be rich in hits. Some 0.52% of all compounds tested hit in one or more screens of this group. Unless noted, the call rests on the fitted dose curve; in most records, active means well fitted curve in the direction sought with a large enough effect; inconclusive means small, poorly fitted or top-dose-only effect, or another doubt; inactive means no such curve, though single readings can be large; an effect the other way counts as inactive or inconclusive. Potency means the concentration at half of the fitted maximal effect.

SMILES	PINK1 modulator	Vif-A3G inh	Vif-APOBEC3F blk	Epigenetic derep
C[n+]1ccccc1/C=C1\Sc2ccccc2N1CCO	0%	-15%	-12%	/
O=[N+]([O-])c1ccc(/C=C/C2=NN(c3ccccc3)C(c3ccco3)C2)o1 (stereo not given)	14%	?	?	13µM*
O=C(Nc1cccc(Cl)c1)C1C2CCC3C(CCC21)C3(Cl)Cl (stereo not given)	22µM*	0%	-21%	0%
O=C(NC1CCCC1)c1sc(=S)n2c1[nH]c(=O)c1ccccc12	32µM*	-4%	-22%	0%
CCCOc1ccc(C2C(C(=O)c3cc4ccccc4o3)=C(O)C(=O)N2c2cc(C)on2)cc1OC (stereo not given)	0%	-1%	-22%	/
N#Cc1ccc(/C=C\c2nccc3c2[nH]c2ccccc23)cc1	?	13µM*	?	?
COc1cc(=O)n2c(c1C(=O)NCc1nonc1C)CCN(Cc1c[nH]c3ccccc13)CC2	1%	/	/	/
Cc1ccccc1C(=O)NC(C)c1nnc2n1CCN(Cc1ccc(F)cc1)CC2 (stereo not given)	0%	/	/	/
O=C1c2cccc3c([N+](=O)[O-])ccc(c23)C(=O)N1c1nccs1	11%[38.3 µM]	?	?	?
Cc1ccc2nc(/C(C#N)=C\c3ccc(Oc4ccc([N+](=O)[O-])cn4)cc3)[nH]c2c1	9%	-1%	-29%	1%
O=C(N/N=C/c1ccc(-c2ccc([N+](=O)[O-])cc2)o1)[C@H]1C[C@@H]1c1ccccc1	?	-6%	7.1µM*	?
CCOC(=O)c1c(-c2ccc(OC)cc2)csc1/N=C/C1C(=O)CCCC1=O	?	?	25µM*	?
Fc1ccc(NC(=S)NCCc2ccc(Cl)cc2)cc1	0%	1%	-6%	3%
COc1ccc2c(Cl)c(C(=O)N/N=C/c3ccc4c(c3)OCO4)sc2c1	2%	-27%	?	7%
O=C1Nc2ccccc2/C1=C/c1cnc(-c2ccccc2)[nH]1	45µM*	-8%	-13%	22µM*
C=C(C(=O)c1ccccc1)C(c1ccccc1)C(C)C(=O)c1ccccc1 (stereo not given)	-1%	-28%	-13%	0%
Nc1c(N(CCC2=CCCCC2)C(=O)c2ccc([N+](=O)[O-])o2)c(=O)[nH]c(=O)n1Cc1ccccc1	6%	-16%	22µM*	/
NC1=NC(=O)/C(=C/c2ccc(-c3ccc(S(N)(=O)=O)cc3)o2)S1	32µM*	-28%	0%	/
CS(=O)(=O)Nc1cc(C(=O)N2CCNC(=O)C2)c2c(c1)ncn2CCc1ccccc1	1%	/	/	/
COc1ccc(C2C=C(c3ccc(Cl)cc3)Nc3nc(-c4ccc(Cl)cc4)nn32)cc1 (stereo not given)	16µM*	-28%	?	2%
O=C(NC(NC(=S)Nc1cccc(C(=O)O)c1)C(Cl)(Cl)Cl)OCc1ccccc1 (stereo not given)	-2%	2%	11%	-1%
Fc1ccccc1NC(=S)NNc1ncc(C(F)(F)F)cc1Cl	16µM*	0%	3%	-3%
Oc1cc(-c2cccs2)cc2c1OCCN(Cc1cn[nH]c1-c1ccc(Cl)cc1)C2	0%	/	/	/
CCOC(=O)Nc1cccc2ccccc12	-7%[38.3 µM]	-6%	5%	7%
Cc1cc(=O)c2c(O)c3c(O)cc(=O)c4c3c3c(cc(O)c1c23)C(C)(C)C=4O	/	/	/	16µM*
SMILES	PINK1 modulator	Vif-A3G inh	Vif-APOBEC3F blk	Epigenetic derep
COc1ccc(C2=NNC(=Nc3cc(S(=O)(=O)N(C)C)ccc3C)SC2)c(OC)c1	2.8µM*	-10%	0%	-3%
Cc1ccc(C)c(NC(=O)N2CC=C(c3c[nH]c4ccccc34)CC2)c1	0%	?	25µM*	?
COc1cc(-c2cc(C(=O)Nc3ccc(O)cc3)c3ccccc3n2)cc(OC)c1OC	0%	-9%	2%	1%
O=C(NC(NC(=S)Nc1cccc(Cl)c1)C(Cl)(Cl)Cl)OCc1ccccc1 (stereo not given)	7.9µM*	-11%	-19%	1%
CO[C@H]1[C@H](NC(=O)c2ccco2)c2ccccc2C12CCN(Cc1ccc3cccc(F)c3n1)CC2	2%	/	/	/
Cc1ccc2[nH]nc(C(=O)N3CCOc4ccc(CN5CCc6sccc6C5)cc4C3)c2c1	4%	/	/	/
Cc1ccc2nc(/C(C#N)=C\c3ccc([N+](=O)[O-])o3)[nH]c2c1	?	6.3µM*	?	1µM*
CCOC(=O)c1cc([N+](=O)[O-])sc1NC(=O)c1ccc(S(=O)(=O)N2CC3(C)CC2CC(C)(C)C3)cc1 (stereo not given)	2.5µM*	-2%	-6%	2%
O=c1[nH]c2ccccc2n2c(=S)[nH]nc12	1%	5%	22µM*	0%
Cc1ccc(-c2nc(-c3cc4cccc(OCc5cccc(F)c5)c4oc3=O)no2)cc1	3%	-29%	8.9µM*	?
Cc1c(C(=O)O)sc2nc(-c3cccs3)cc(C(F)(F)F)c12	-1%	1%	-17%	/
COc1ccc(C2c3ccc(O)cc3Oc3ncn4nc(-c5ccco5)nc4c32)cc1OC (stereo not given)	9%	-1%	-26%	22µM*
O=C(CC1(c2cccc(F)c2)CC(=O)N(Cc2cccnc2)C1=O)N1CCCCCCC1 (stereo not given)	2%	/	/	/
Cc1ccc2c(/C=C/c3ccc(N(C)C)cc3)c(C)cnc2c1	8%	-16%	/	/
Cc1cccc(CNc2ncnc3ccc(-c4ccc5c(c4)OCCO5)cc23)c1	22µM*	1%	-9%	/
COc1ccc2o/c(=N/NC(=O)c3cccs3)c(C(N)=O)cc2c1	6%	11µM*	?	18µM*
COC(=O)C1CCN(Cc2ccc3c(c2)CN(C(=O)c2ccc4nc(C)c(C)nc4c2)CCO3)CC1	1%	/	/	/
CCOC(=O)c1ccc(/C=C2/C=C(c3ccccc3)N(c3ccc(Cl)c(C(=O)O)c3)C2=O)cc1	-4%	?	13µM*	0%
CN(C(=O)C(C)(C)C)[C@H]1C[C@H]2c3[nH]c4ccccc4c3CCN2C(=O)[C@H]1CO	1%	-17%	-18%	/
Nc1ccc(N(CCO)CCO)cc1	3%	3%	-6%	-5%
CC(NC(=O)c1cc2ccccc2o1)C(=O)O (stereo not given)	-1%	1%	1%	1%
COC(=O)c1sc(NC(=O)c2ccco2)nc1C	2%	-10%	-4%	-6%
Cc1ccccc1-c1ccc(CN2CCc3nnc(CNC(=O)c4ccccn4)n3CC2)cc1	2%	/	/	/
O=C(NCC1(N2CCOCC2)CCCC1)c1cnn(-c2ncc3c(n2)-c2ccccc2CC3)c1C1CC1	1%	/	/	/
O=C1/C(=C/c2ccc(Br)cc2)Oc2cc(O)ccc21	?	-14%	-9%	/
COc1ccc(N/C=C/C(=O)c2sc(-c3ccccc3)nc2C)cc1	7%	11µM*	-11%	2%
C=CCc1cccc2cc(-c3nc4ccc(C)cc4[nH]3)c(=O)oc12	-1%	-3%	/	4µM*
CCOC(=O)c1ccc(Cl)c(NC(=O)c2ccc(-c3ccccc3)cc2)c1	/	-10%	-2%	0%
